# Assay outcomes (PubChem)
# NPR1 activator: GC-A stimulated cGMP production enhancers – HEK293 GC-A cells, cGMP TR-FRET, EC30 ANP, primary screen; activation, % at 10 µM; 370,000 tested, 0.14% active; AID 1671463, 2021; 0% at EC30 ANP, 100% saturating ANP; in the data active = activation above about 40%
# Target sequence (P16066 whole entry, looked up): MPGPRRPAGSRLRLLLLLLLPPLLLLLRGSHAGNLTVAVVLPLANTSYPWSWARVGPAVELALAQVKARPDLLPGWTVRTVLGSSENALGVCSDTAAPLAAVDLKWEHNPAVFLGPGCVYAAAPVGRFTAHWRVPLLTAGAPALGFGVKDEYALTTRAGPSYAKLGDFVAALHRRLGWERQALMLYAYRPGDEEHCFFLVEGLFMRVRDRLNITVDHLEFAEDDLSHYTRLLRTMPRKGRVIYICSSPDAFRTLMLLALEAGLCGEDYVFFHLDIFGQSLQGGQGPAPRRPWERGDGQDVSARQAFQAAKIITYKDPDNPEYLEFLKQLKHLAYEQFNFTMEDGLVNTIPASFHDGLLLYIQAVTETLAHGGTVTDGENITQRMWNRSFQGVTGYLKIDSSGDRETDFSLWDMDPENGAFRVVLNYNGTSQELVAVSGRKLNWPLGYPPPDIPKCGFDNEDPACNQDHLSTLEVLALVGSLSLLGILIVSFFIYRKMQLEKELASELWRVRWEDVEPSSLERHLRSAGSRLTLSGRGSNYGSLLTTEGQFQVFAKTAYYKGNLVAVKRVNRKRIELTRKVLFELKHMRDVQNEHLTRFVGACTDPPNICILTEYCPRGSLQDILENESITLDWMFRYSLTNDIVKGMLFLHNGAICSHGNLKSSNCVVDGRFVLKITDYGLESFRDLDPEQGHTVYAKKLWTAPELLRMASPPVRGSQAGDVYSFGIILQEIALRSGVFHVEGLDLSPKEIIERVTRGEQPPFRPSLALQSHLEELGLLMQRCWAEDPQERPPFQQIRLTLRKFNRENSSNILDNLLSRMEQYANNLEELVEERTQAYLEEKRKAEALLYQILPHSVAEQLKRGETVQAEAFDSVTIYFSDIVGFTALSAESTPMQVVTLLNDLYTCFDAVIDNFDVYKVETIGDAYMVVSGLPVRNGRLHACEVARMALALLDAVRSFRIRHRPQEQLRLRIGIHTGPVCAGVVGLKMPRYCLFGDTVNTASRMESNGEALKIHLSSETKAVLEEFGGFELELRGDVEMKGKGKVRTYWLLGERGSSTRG
# GC-B act: human GC-B receptor activators, primary screen, HEK293 GC-B cells, cGMP TR-FRET, EC30 CNP. 0% at EC30 CNP, 100% saturating CNP. AID 1920062, 2024. activation, % at 10 µM. 370,000 tested, 0.11% active;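 active = activation at 10 µM reaching about 35% in either raw or pattern-adjusted values, limit read from the data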
# bovine MsrA act: bovine MsrA enzyme activators, primary screen, biochemical, absorbance, HTS | activation, % at 10.6 µM | AID 602163, 2012 | purified bovine MsrA, absorbance read-out | 360,000 tested, 0.3% active | Methionine sulfoxide reductase A (Bos taurus); in the data active = activation above about 7.5%;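 also: 0% = vehicle and 100% = reference activator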
# MsrA inh: bovine MsrA enzyme inhibitors, primary screen, biochemical, absorbance, HTS. inhibition, % at 15.5 µM. 360,000 tested, 0.75% active. Methionine sulfoxide reductase A (Bos taurus). purified bovine MsrA, absorbance read-out; in the data active = inhibition above about 4.5%;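 also: 0% = vehicle wells with enzyme and 100% = reference inhibitor wells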
# An asterisk follows results filed as active; . = no result given. In the library only some 1.2% were active in any assay of this set; here they are far more common.
SMILES,NPR1 activator,GC-B act,bovine MsrA act,MsrA inh
O=C(N/N=C/c1cc2ccccc2nc1Cl)/C(=C/c1cccs1)NC(=O)c1ccccc1,-7,-4,-5,3
COc1ccc(C(=O)N/N=C/c2cccnc2)cc1,-3,-2,-3,1
N#Cc1cc(-c2ccccc2)oc1NC(=O)c1ccco1,1,2,-3,4.6*
COc1ccc(-n2c(SCC(=O)Nc3cc(C)on3)nc3ccc(O)cc3c2=O)cc1OC,58*,-2,0,1
NS(=O)(=O)c1ccc(NC(=O)COC(=O)CNC(=O)C23CC4CC(CC(C4)C2)C3)cc1,1,5,-2,3
Cc1ccc(S(=O)(=O)Nc2ccc3c(c2)C(=O)c2ccccc2-3)cc1,1,0,-3,0
CCn1c(=O)c(C(=O)CN2c3ccccc3CC2C)c(N)n(Cc2ccccc2)c1=O (configuration not stated),41*,9,-10,4
COc1ccc(Cn2ccc3ccc(-c4ccc5ccn(Cc6ccc(C#N)cc6)c5c4)cc32)cc1,0,-1,.,.
COc1ccc(-c2nc(=S)[nH][nH]2)cc1,0,-1,4,-1
COc1ccccc1N1CCN(C(=O)/C=C/c2c(Cl)nc3ccccn23)CC1,3,3,-14,4.6*
N#Cc1c(-c2cccc(Cl)c2)[nH]c(=S)[nH]c1=O,3,-6,5,3
Oc1[nH]c2ccccc2c1C1=NCCCCC1,-2,1,-5,4.6*
CCOC(=O)[C@@]12CCCC=C1N(CCc1ccc(Cl)cc1)C(=O)[C@H]2CC(=O)N1CCOCC1,0,9,.,.
COc1ccc(N2CCN(C(=O)C(=O)c3c(C)[nH]c4ccccc34)CC2)cc1,0,-1,-2,1
COc1cc2c(c(OC)c1)C(=O)O[C@H](C)C[C@@H]1O[C@H]1CCCCC(=O)C2,2,4,.,.
COc1cc(OC)cc(C(=O)NCCN2C(=O)C3C4C=CC(C4)C3C2=O)c1 (configuration not stated),1,3,.,.
CCCCNC(=S)N/N=C/c1ccc(C#N)cc1,-2,-2,-2,4.7*
CCOC(=O)c1cccc(NC(=O)CS(=O)(=O)Cc2nc(-c3cccc(OC)c3)oc2C)c1,25,37*,-4,0
COC(=O)c1sc(NC(=O)c2cc(C)on2)nc1C,-1,-2,-4,3
COC(=O)CNC(=O)c1ccccc1,1,0,-1,0
C=CCn1c(=O)c2c3c(sc2n2c(Nc4ccc(OC)cc4)nnc12)CCCC3,48*,54*,-2,-2
Cc1ccc(OCc2nnc(SCC(=O)Nc3ccc(S(=O)(=O)Nc4cc(C)nc(C)n4)cc3)n2Cc2ccco2)cc1,4,4,.,.
CCOC(=O)N1CCN(CCC(=O)c2ccc(OC)cc2)CC1,4,-5,-6,0
Nn1c(SCC(=O)Nc2ccc(C(=O)O)cc2)nnc1-c1ccco1,3,1,.,.
Cc1ccc(Cn2c(=N)c(C(=O)NCC3CCCO3)cc3c(=O)n4cccc(C)c4nc32)cc1 (configuration not stated),40*,37*,-1,0
SMILES,NPR1 activator,GC-B act,bovine MsrA act,MsrA inh
CN1CCc2cc3c(c4c2[C@H]1[C@H](O)c1ccccc1-4)OCO3,1,-13,37*,0
CCC[C@H]1[C@@H](NC(=O)C2CCOC2)CC[C@@]23CCCN2C(=O)CCC[C@@H]13 (some centres not stated),0,-1,.,.
C#Cc1cccc(Nc2nc(NCc3ccccc3)nc3ccsc23)c1,7,6,-4,13*
NC(c1csc(Nc2nccc(C(F)(F)F)n2)n1)C1CCCCC1 (configuration not stated),-1,50*,-2,-1
O=c1c2cc(F)ccc2sn1-c1ccccc1Cl,-3,12,0,-1
O=C1CCCc2c1cc(-c1ccccc1)n2-c1ccc(O)cc1,75*,6,-13,-1
OCc1ccccc1CNCc1ccccc1,-1,-2,-3,-1
COc1cccc(-c2sc3ccc(OC)cc3c2C#CC2(O)CCCCC2)c1,0,-4,-5,4.7*
CC(=O)N1CCN(C(=S)c2ccc(-c3ccc(Cl)cc3)o2)CC1,43*,48*,-4,1
COc1ccc(-c2ccc(/C=C(\NC(=O)c3ccccc3)C(=O)N3CCOCC3)o2)cc1,0,3,-6,4.6*
CCOC(=O)c1c(-c2ccc(C)o2)csc1NC(=O)CSc1nnc(C)s1,3,6,-6,2
Cc1c(C)c2c(OCC(=O)NCC(=O)NCC(=O)O)cc3c(c2oc1=O)CCC(C)(C)O3,4,-2,-4,4.5*
CC1(C)CC(=O)C=C(Nc2ccc(O)c(C(=O)O)c2)C1,0,1,-8,1
CCOC(=O)c1ccccc1S(=O)(=O)N1CCN(c2nc(-c3cccs3)nc3ccccc23)CC1,-1,-3,.,.
CCOC(=O)C(/C=C(\C#N)C(=O)OCC)=C(/N)N1CCN(c2c(C)cccc2C)CC1,5,-2,-1,1
Cc1cc(C(=O)Cn2ncc(Cl)c(Cl)c2=O)c(C)n1CC(F)(F)F,45*,56*,-9,0
COc1cc(-c2nc3ccc(C)cn3c2Nc2ccc3c(c2)OCCO3)ccc1O,36,39*,-1,1
O=C(CCN1CCN(c2ccccc2)CC1)c1ccc(Cl)cc1,44*,-4,-1,0
O=C(OC12CCCN(C1)/C(=C/c1cccc(Cl)c1)C2)C1CCCCC1 (configuration not stated),3,1,.,.
CCOC(=O)/C=C(\C)Sc1cc(O)c2ccccc2c1O,3,-4,3,41*
CN(C)c1ccc(C(=O)C(=O)c2ccccc2)cc1,5,-5,-5,4.6*
CC(=O)c1ccc(N2CCN(C(=O)C(=O)c3c(C)[nH]c4ccccc34)CC2)cc1,-10,-4,-6,4.6*
Nc1ccc2nc(-c3cccc(-c4nc5ccc(N)cc5[nH]4)c3)[nH]c2c1,-11,-9,-3,4.6*
Cc1c(/C(O)=C2\C(=O)C(=O)N(CCN(C)C)C2c2cccs2)cnn1-c1ccccc1 (configuration not stated),1,-1,-7,4.6*
CC1(C)Cc2c(C#N)c(NCCc3ccccc3)nc(-c3ccco3)c2CO1,35,48*,-4,0
COC(=O)c1ccc2nc(-c3ccc(C#N)cc3)c(Cc3cccc(F)c3)n2c1,24,24,-1,-1
CCOC(=O)CNC(=O)C(Cc1ccc2c(c1)OCO2)NC(C)=O (configuration not stated),2,-6,.,.
COc1ccc(C2NC(=O)c3sc4nc(C)c(C(C)=O)c(-c5ccc(Cl)cc5)c4c3N2)cc1 (configuration not stated),46*,31,2,0
Cc1ccccc1CNC1CCC12CCC(c1ccccc1)CC2 (configuration not stated),-8,-7,.,.
